High-throughput results deposited in PubChem BioAssay by several laboratories.
A selection: hits, their analogues and other compounds. The true share with any hit is near 1.5%.
MRP1 act: activators of MRP-1 | H69AR cells + doxorubicin, viability rescue, CellTiter-Glo | viability increase, % at 10 µM | 0.61% of 140,000 active | AID 799;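 active = viability gain under doxorubicin at or above a set limit, the compound median plus 3 SD, cut at about 4.7% in these data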;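 note: MRP-1 overexpressing cells given doxorubicin 25 µM after compound pretreatment; 18-22 h compound pretreatment then 72 h with doxorubicin before readout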
hDAT+cocaine: human DAT dopamine uptake with cocaine, either direction; 1.3% of 110,000 active; B-score at 10 µM; LLC-PK1 hDAT cells, [14C]-dopamine uptake with cocaine IC80; actives deviate in either direction;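 active = Z score or B-score, a plate-position-corrected score, falls beyond the plate's 99.7% confidence bounds, in either direction; inactive = both scores lie inside the 99.7% bounds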
Target sequence (Q01959 whole entry, looked up): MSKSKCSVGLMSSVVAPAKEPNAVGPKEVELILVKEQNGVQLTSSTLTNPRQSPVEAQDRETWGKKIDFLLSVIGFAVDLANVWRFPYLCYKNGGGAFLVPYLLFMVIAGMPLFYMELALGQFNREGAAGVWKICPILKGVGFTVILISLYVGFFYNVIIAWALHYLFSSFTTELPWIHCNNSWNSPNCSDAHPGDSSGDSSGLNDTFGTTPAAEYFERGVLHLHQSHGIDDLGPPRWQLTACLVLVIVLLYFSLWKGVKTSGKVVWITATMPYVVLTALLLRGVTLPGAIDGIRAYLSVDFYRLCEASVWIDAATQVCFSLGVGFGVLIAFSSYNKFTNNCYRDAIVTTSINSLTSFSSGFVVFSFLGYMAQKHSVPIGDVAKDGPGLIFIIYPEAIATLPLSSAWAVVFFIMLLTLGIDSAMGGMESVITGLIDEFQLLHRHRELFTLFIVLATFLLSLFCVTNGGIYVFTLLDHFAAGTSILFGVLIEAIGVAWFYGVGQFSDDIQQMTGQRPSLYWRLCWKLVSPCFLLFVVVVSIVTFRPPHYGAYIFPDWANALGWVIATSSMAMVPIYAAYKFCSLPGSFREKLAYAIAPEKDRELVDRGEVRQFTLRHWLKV
MRP reversal: reverses drug resistance mediated by MRP | 0.04% of 85,000 active | H69AR cells + 2 uM doxorubicin, CellTiter-Glo, 72 h | differential viability (reversal), % at 10 µM;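 active = viability drop by adding the cancer drug above about 55%, with treated viability meeting a 40% cutoff, limit read from the data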;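 note: larger differential means the compound sensitizes cells more to doxorubicin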
Each line names hits and unclear results; the compound was inactive in the other large screens.

CNC(=S)Nc1ccc(C)cc1	MRP1 act 10.9 (no result: hDAT+cocaine, MRP reversal)
O=C(Nc1ccon1)c1cc2c(s1)CCCC2	MRP1 act 4.8
CCCCCCNC(=O)N[C@@H](C(=O)NCCC[C@H]1CN2C(=NC[C@@H]2Cc2ccccc2)N1CCc1cccc(OC)c1)C(C)C	hDAT+cocaine -2.99 (no result: MRP1 act, MRP reversal)
O=C(CN1CCC(n2nnc3cc(F)ccc32)CC1)NC1CC1	none (no result: hDAT+cocaine)
O=C(CNc1ccccc1-c1ccccc1)NCc1ccccc1	none (no result: hDAT+cocaine, MRP reversal)
Cc1ccc(Cn2nnc3c(=O)[nH]c(C4CCCN(S(=O)(=O)c5ccccc5)C4)nc32)cc1 (centres undefined)	none
N#Cc1nc(COc2ccccc2)oc1N1CCCC1	MRP1 act 5.0 (no result: hDAT+cocaine, MRP reversal)
O=C(NCCc1ccccc1)c1ccc2c(c1)S(=O)(=O)c1ccccc1C2=O	none (no result: MRP1 act, MRP reversal)
O=C(NCCN1CCOCC1)NC1(C(F)(F)F)Oc2ccc(Cl)cc2O1 (centres undefined)	none (no result: hDAT+cocaine, MRP reversal)
CCOc1ccc2nc(NC(=O)CN3CCC(n4nnc5cc(F)ccc54)CC3)sc2c1	hDAT+cocaine 4.3
Cc1nn(-c2ccccc2)c(N)c1C(c1ccccc1)c1c(C)nn(-c2ccccc2)c1N	none (no result: hDAT+cocaine, MRP reversal)
CC(=O)N(Cc1cc2ccc(C)c(C)c2n2nnnc12)C1CCCC1	none (no result: MRP1 act, hDAT+cocaine)
COc1ccc(-c2[nH]c(-c3ccccc3)nc2SCC(=O)NC2CCCC2)cc1	hDAT+cocaine 4.71 (no result: MRP reversal)
Cc1c(OCC(=O)OC(C)(C)C)ccc2c3c(c(=O)oc12)CCC3	MRP1 act 5.1
CCOC(=O)CC(NC(=O)c1cc2ccccc2oc1=O)c1cccc([N+](=O)[O-])c1 (centres undefined)	none (no result: hDAT+cocaine, MRP reversal)
O=C(CCC(=O)OCc1ccc(Br)cc1)Nc1ccccc1	none (no result: hDAT+cocaine, MRP reversal)
O=C(Nc1ccccc1N1CCN(c2ccc(F)cc2)CC1)c1ccccc1	none
Cc1nn(CC(O)COc2ccc3c(c2)CCC3)c(C)c1Br (centres undefined)	none
CC(Oc1ccc2ccc(=O)oc2c1)C(=O)c1ccccc1 (centres undefined)	none (no result: hDAT+cocaine, MRP reversal)
Cc1nn(-c2ccccc2)c(C)c1C(=O)OCC(=O)NC12CC3CC(CC(C3)C1)C2	hDAT+cocaine 3.05
CCCC(=O)Nc1ccc(C(=O)Nc2nnc(COC)s2)cc1	none
CCN(C(=O)c1cc2cc3ccc(C)cc3nc2o1)c1ccc(OC)cc1	MRP1 act 6.6
CCCC(=O)NC(=S)Nc1ccccc1C(=O)OC	none (no result: MRP reversal)
CCOC(=O)c1ccc(NS(=O)(=O)c2c(N)[nH]c(=O)[nH]c2=O)cc1	none (no result: MRP1 act, MRP reversal)
Cn1c(/C=N/c2nc3ccccc3[nH]2)nc2ccccc21	hDAT+cocaine -2.45
O=C(N/N=C/c1cc([N+](=O)[O-])cc([N+](=O)[O-])c1O)/C(=C\c1cccs1)NC(=O)c1ccccc1	MRP1 act 4.8 (no result: hDAT+cocaine, MRP reversal)
CCCN1CCC(=O)N([C@H](CSc2ccc(C)cc2)Cc2ccccc2)CC1	none (no result: MRP1 act, MRP reversal)
O=C(c1ccco1)N1CCN(C/C=C/c2ccccc2)CC1	none
C[N+]1(CC(=O)Nc2ccc(F)cc2)CCN(C(=O)c2ccco2)CC1	none
CCCNC(=O)c1ccc(-c2nc3ccccc3s2)s1	none (no result: hDAT+cocaine)
CCOC(=O)C(C(C)=O)C(c1ccc(OC)cc1)C(C(C)=O)C(=O)OCC (centres undefined)	none (no result: MRP reversal)
CCNc1nc(NC(C)C)nc(OCCOC(=O)Nc2ccccc2)n1	hDAT+cocaine 3.64
O=C(Nc1ccc2c(c1)OCCO2)c1ccccc1F	hDAT+cocaine -1.8
Cn1c(=O)c2c(nc(CN3CCN(c4ccccc4)CC3)n2Cc2c(F)cccc2Cl)n(C)c1=O	MRP reversal 59.8
CC(Sc1nnc(NC2CCCCC2)s1)C(=O)Nc1ccc2c(c1)C(=O)c1ccccc1C2=O (centres undefined)	none (no result: hDAT+cocaine, MRP reversal)
Cc1cccc(NC(=O)CSc2nnc(CSc3nc(C)cc(C)n3)n2Cc2ccco2)c1	hDAT+cocaine 2.78
CCCn1c(C)cc(C(=O)COC(=O)c2ccc[nH]c2=O)c1C	none (no result: hDAT+cocaine, MRP reversal)
CCOC(=O)N1CCC(=NNC(=O)COc2cccc(C)c2)CC1	none (no result: hDAT+cocaine, MRP reversal)
COc1ccc(-c2cc3nc(C)cc(N4CC(C)CC(C)C4)n3n2)cc1 (centres undefined)	MRP1 act 5.1
Cc1ccc2cc3cc(C(=O)NCCC(C)C)oc3nc2c1	none
COc1ccccc1C(C)NCC(=O)Nc1ccccc1C(F)(F)F (centres undefined)	none (no result: hDAT+cocaine, MRP reversal)
COc1c(Cl)cc(Cl)cc1/C=C/C(=O)c1ccc(NC(=O)c2cccs2)cc1	none (no result: hDAT+cocaine, MRP reversal)
c1ccc(-n2ncc3c(NCc4cccs4)ncnc32)cc1	none
CCOc1ccc(NC(=O)C(C)Oc2ccccc2C(=O)Nc2ccc(C)c(Cl)c2)cc1 (centres undefined)	hDAT+cocaine 2.66 (no result: MRP reversal)
CCN(CC)S(=O)(=O)c1ccc(Cl)c(NC(=O)COc2ccc(OC)cc2[N+](=O)[O-])c1	none (no result: hDAT+cocaine, MRP reversal)
Cc1ccc(Cn2nnc3c(=O)[nH]c(C4CCCN(C(=O)Nc5ccc(F)cc5F)C4)nc32)cc1 (centres undefined)	hDAT+cocaine 3.23
O=C(N[C@@H](Cc1ccc(O)cc1)C(=O)O)c1ccc(C(F)(F)F)cc1	none (no result: MRP1 act, MRP reversal)
CCNC(=S)NC1CC2CCCC(C1)N2Cc1ccco1 (centres undefined)	none (no result: MRP reversal)
Cc1ccccc1-c1nc(S(=O)(=O)c2ccc(Cl)cc2)c(NCCN2CCOCC2)o1	hDAT+cocaine 1.9
Cc1ccc2cc(CN(CCN3CCOCC3)Cc3nnnn3Cc3ccco3)c(=O)[nH]c2c1C	none
